Most compounds without a hit are left out; they make up all but 14% or so of the library.
HCMV inh = inhibitors of human cytomegalovirus | HFF cells, HCMV-luciferase reporter, 72 h; stronger effect = lower value | activity change, negative = inhibition, % at 57.5 µM | hit rate 4.5% among 410,000; in the data active = activity change below about -60%; inconclusive = no clear call, values can overlap the other calls; inactive = above about -39%
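Two compound doses tested in HFFs infected with HCMV-luciferase, MOI 1 PFU/cell, 72 h at 37C. Lysate luminescence read with OneGlo; data normalized against buffer-only and 10uM Salinomycin inhibitor controls.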
FBPA Giardia inh = blocks Giardia fructose-bisphosphate aldolase activity | hit rate 0.71% among 290,000 | purified Giardia FBPA | Potency, µM (highest dose often 59.6 µM), for the others: top-dose activity, negative = inhibition, usual class: inhibitors; note: potency is the fitted concentration of half-maximal effect; nearly all actives have a fitted effect of over 55% in size
Target sequence (A8B2U2 whole entry, looked up): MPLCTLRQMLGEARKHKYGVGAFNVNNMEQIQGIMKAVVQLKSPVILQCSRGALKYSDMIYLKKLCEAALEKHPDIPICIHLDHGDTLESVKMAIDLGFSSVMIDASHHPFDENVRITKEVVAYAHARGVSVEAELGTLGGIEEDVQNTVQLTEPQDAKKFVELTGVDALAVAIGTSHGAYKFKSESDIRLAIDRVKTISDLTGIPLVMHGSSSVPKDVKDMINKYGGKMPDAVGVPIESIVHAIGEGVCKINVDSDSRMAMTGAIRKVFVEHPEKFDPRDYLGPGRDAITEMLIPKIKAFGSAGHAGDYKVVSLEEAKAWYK
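40 nM FBPA preincubated 10 min at RT with compound (up to 57.5 uM final), then substrate plus GAPDH/TPI/NAD/arsenate coupling and diaphorase/resazurin added. Fluorescence read after 20 min at RT, 525/598 nm.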
Pf growth 48h = P. falciparum growth inhibition at 48 hours (one generation); P. falciparum luciferase growth in erythrocytes, 48 h; Potency, µM (doses to about 28.7 µM), for inactives: top-dose activity change, negative = inhibition, hits mostly inhibitors; hit rate 5.9% among 310,000; note: potency is the fitted concentration of half-maximal effect
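A one-generation exposure of luciferase-tagged malaria parasites in RPMI 1640/Albumax erythrocyte culture, 37 C and 5% CO2. Inhibition is inferred from decreased luminescence after adding detection reagent.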
Pf growth 96h = P. falciparum growth inhibition at 96 hours; Potency, µM (highest dose often 28.7 µM), without a hit: at the top dose activity change, negative = inhibition, actives largely listed as inhibitors; hit rate 6.9% among 320,000; P. falciparum luciferase reporter growth, 96 h; AID 504834; note: potency is the fitted concentration of half-maximal effect
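Erythrocytes infected with luciferase-expressing P. falciparum were dispensed at 2% hematocrit and 0.05% parasitemia (final), then incubated with compounds 96 hours at 37 C in 5% CO2. Luminescence after detection reagent addition reported growth.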
Sm TGR inh = S. mansoni TGR enzyme inhibition; Q962Y6; Potency, µM (top dose mostly 114 µM), for the others: at the highest dose activity change, negative = inhibition, hits mostly inhibitors; AID 485364; hit rate 3% among 360,000; purified TGR, DTNB reduction, TNB absorbance 405 nm; note: potency is the fitted concentration of half-maximal effect; nearly all actives have a fitted effect of over 60% in size
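First, TGR (20 nM dispensed) and NADPH were mixed with compound. Second, a 15 min room-temperature incubation followed. Third, further NADPH and then DTNB were added to start the reaction. Finally, TNB absorbance was monitored kinetically.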
The depositor's hits bear a star; ? = inconclusive; . = not tested or not shown; [ ] = remark or other dose. Unless noted, calls come from the whole dose curve; as a rule, active = well fitted curve in the direction sought with a large enough effect; inconclusive = small, poorly fitted or top-dose-only effect, or another doubt; inactive = no such curve, though single readings can be large; an effect the other way counts as inactive or inconclusive. % is set by controls: 0 for no effect and ±100 for the full control effect.

SMILES	HCMV inh	FBPA Giardia inh	Pf growth 48h	Pf growth 96h	Sm TGR inh
CN1CCN(c2cccc3c2S(=O)(=O)N[C@@H](Cc2ccccc2)CO3)CC1	-16.0	.	.	.	.
C/C(CCN1CCCc2nc(C)c(C)cc21)=N\OC[C@@H](O)COCc1ccco1	.	-0.1%[12.9 µM]	.	.	.
COc1ccc(C(=O)Nc2ccccc2N2CCN(C(=O)C(C)C)CC2)cc1Cl	-11.6	-0.2%	11.7µM*	-28.6%	3.1%
CCN1CCN(C2=C(NS(=O)(=O)c3ccc(C)cc3)C(=O)c3ccccc3C2=O)CC1	0.0	.	2.94µM*	1.65µM*	?
Cn1c(SCC(=O)N/N=C/c2ccco2)nc2ccccc21	47.0	-22.4%	7.6%	-2.4%[5.75 µM]	-8.9%
Cc1nnsc1Sc1ccccc1C(=O)O	-19.3	0.3%	-39.2%[5.75 µM]	33.2%[5.75 µM]	-10.2%
NC1CCCCC1N (centres undefined)	.	0.0%	.	.	.
COc1cccc(-c2nnc(NC(=O)c3ccc4ncsc4c3)o2)c1	4.2	?	?	13.1µM*	1.5%
COc1ccc(NC(=O)COC(=O)c2c(-c3ccccc3)noc2C)cc1	-32.8	2.5%	?	10.4µM*	-35.7%
O=C(c1cccc(F)c1)n1nnc2ccccc21	12.3	1.0%	2.1%	.	35.5µM*
COc1ccc(S(=O)(=O)N2CCCN(CC(=O)Nc3ccc(OC)c(Cl)c3)CC2)cc1	16.1	-24.5%	?	30.8%	31.6µM*
COC(=O)c1scc(C)c1S(=O)(=O)Nc1ccc(C)cc1	9.0	?	?	11.7µM*	8.9%
CCCCOc1cccc(C(=O)N(Cc2ccc(N(C)C)cc2)C2CCS(=O)(=O)C2)c1 (centres undefined)	13.4	.	.	.	6.6%
O=C(c1ccc(F)cc1)C1CCN(C(=O)Nc2ccccc2Cl)CC1	-33.0	-0.2%	-26.4%	2.94µM*	-2.5%
Cc1ccc(NC(=O)C2CCCN(c3ncnc4c3nc3n4CCCCC3)C2)c(Br)c1 (centres undefined)	0.7	.	.	.	6.0%
Cc1ccccc1-c1cc2nc(OCC3CCCO3)n(C)c(=O)c2s1 (centres undefined)	42.6	.	.	.	.
CCOC(=O)CNC(=S)N(Cc1ccc(C)cc1)Cc1ccc(C)o1	-81.6*	1.2%	-5.7%	-23.9%	-13.8%
Cc1nc2sc(C(c3ccccc3)N3CC(C)OC(C)C3)c(O)n2n1 (centres undefined)	43.0	5.6%	58.2%	?	4.6%
CC(C)CNC(=O)CSc1ccc(S(=O)(=O)N2CCN(C)CC2)cn1	13.7	.	-1.4%	?	-0.3%
O=C(NCc1ccncc1)c1cn(-c2ccccc2)nc1-c1cccnc1	11.5	6.3%	14.7µM*	?	-6.0%
CC(C)n1ncc2c(C(=O)O)cc(C3CC3)nc21	2.7	-21.7%	-2.3%	19.5%	5.7%
O=S(=O)(Cc1cccc(C(F)(F)F)c1)c1ncn[nH]1	-18.3	-8.9%	1.2%	4.2%	0.0%
CN(CC(=O)Nc1ccc(Cl)cc1)C(=O)c1cccc(S(=O)(=O)NCc2ccccc2)c1	-19.8	.	2.1%	1.5%	27.8%
COC(=O)[C@]12CCCCC=C1N(Cc1ccc(Cl)cc1Cl)C(=O)[C@H](CC(=O)NCCCCc1ccccc1)C2	20.3	.	.	.	.
COc1ccc(N=C2S/C(=C\c3ccc(C)s3)C(=O)N2CC(C)C)cc1	-1.5	0.0%	?	?	-6.4%
SMILES	HCMV inh	FBPA Giardia inh	Pf growth 48h	Pf growth 96h	Sm TGR inh
O=C(Nc1ccc2c(c1)CCCN2C(=O)c1cccs1)c1cccc(C(F)(F)F)c1	-70.3*	.	.	.	1.1%
Cc1nc(-n2nnc3ccccc32)c2c3c(sc2n1)CCCC3	?	17.4%	-8.2%	2.7%[5.75 µM]	8.9%
C#CCOc1ccccc1CNC1CCN(Cc2ccccc2)CC1	?	?	9.28µM*	13.1µM*	-12.0%
CCCc1cc(=O)oc2c(C)c(OCC(=O)Nc3ccc(CN4CCOCC4)cc3)ccc12	-26.4	.	?	4.15µM*	-12.4%
CCC(=O)N1CCc2cc(Br)cc(S(=O)(=O)N3CCCC(C(=O)NC(C)(C)C)C3)c21 (centres undefined)	-16.8	5.7%	1.17µM*	?	2.0%
CN(C(=O)c1ccc(NC(=O)Cc2ccc(NC(=O)C3CCN(C(=O)C4CCCC4)CC3)cc2)cc1)C1CC1	2.4	.	?	2.08µM*	0.5%

Source: PubChem BioAssay
